Experimental data reported in ChEMBL document CHEMBL3433997, “St. Jude Leishmania screening dataset” (2016).

Legend:
Type in all cases: functional
[1] = target: Solute carrier family 2, facilitated glucose transporter member 1 (Homo sapiens) (UniProt P11166); assay: ST_JUDE_LEISH: Cytotoxicity at 2uM final concentration against transgenic Leishmania Mexicana promastigotes LmGLUT1 that are glucose transport deficient and complemented with the human glucose transporter GLUT1. Activity is measured by DNA content using SYBR green in vitro
[2] = target: Hexose transporter 1 (Plasmodium falciparum) (UniProt O97467); assay: ST_JUDE_LEISH: Cytotoxicity at 2uM final concentration against transgenic Leishmania Mexicana promastigotes LmPfHT that are glucose transport deficient and complemented with the Plasmodium falciparum hexose transporter. Activity is measured by DNA content using SYBR green in vitro
[3] = target: Glucose transporter (Leishmania mexicana) (UniProt O61059); assay: ST_JUDE_LEISH: Cytotoxicity at 2uM final concentration against transgenic Leishmania Mexicana promastigotes LmGT2 that are glucose transport deficient and complemented with the L. Mexicana glucose transporter 2. Activity is measured by DNA content using SYBR green in vitro

Solute carrier family 2, facilitated glucose transporter member 1 (Homo sapiens), sequence (P11166 whole entry): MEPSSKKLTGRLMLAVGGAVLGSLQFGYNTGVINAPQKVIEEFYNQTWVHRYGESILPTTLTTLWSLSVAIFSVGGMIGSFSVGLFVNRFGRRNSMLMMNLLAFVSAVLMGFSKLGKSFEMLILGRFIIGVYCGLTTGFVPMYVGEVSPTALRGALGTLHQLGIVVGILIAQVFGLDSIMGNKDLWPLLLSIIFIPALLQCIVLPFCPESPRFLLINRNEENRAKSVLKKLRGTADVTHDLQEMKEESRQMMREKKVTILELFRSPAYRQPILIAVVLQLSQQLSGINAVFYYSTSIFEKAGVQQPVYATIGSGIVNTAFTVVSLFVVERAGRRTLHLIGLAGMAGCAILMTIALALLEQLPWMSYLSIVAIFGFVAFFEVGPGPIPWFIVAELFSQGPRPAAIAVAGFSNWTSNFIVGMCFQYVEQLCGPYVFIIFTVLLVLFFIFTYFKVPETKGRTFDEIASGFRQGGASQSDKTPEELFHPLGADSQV

Structure (SMILES) | inhibition [1] | inhibition [2] | inhibition [3]
COc1ccc(CCNC(=O)c2cc3c(=O)n4cccc(C)c4nc3n(C)c2=N)cc1 | 13.4% | 10.1% | 15.2%
CN(C)CCC1CCCc2ccc(NC(=O)Nc3ccc(-c4ccncc4)c4ccccc34)cc21 (stereo unspecified) | 4.29% | 1.03% | -0.88%
CC(=O)Nc1ccc(C(=O)Nc2cccc(-c3ccc(-c4nc5cc(C(F)(F)F)ccc5[nH]4)s3)c2)cn1 | 3.05% | 3.45% | 4.26%
CC(C)C(C(=O)n1cc2c(ccc3nc(N)nc(N)c32)n1)C(C)C | 8.32% | 11% | 3.51%
Oc1cccc(Nc2nc(NCC3CCCO3)c3ccccc3n2)c1 (stereo unspecified) | 27% | 24.8% | 9.1%
CCOC(=O)C1=C(C)NC(C)=C(C(=O)OCC)C1(C(=O)OCc1ccccc1)c1cccc(C(F)(F)F)c1 | 2.88% | 3.39% | 4.11%
Cc1cc(N(C)C)nc(Nc2ccc(NS(=O)(=O)c3ccccc3)cc2)n1 | 7.64% | 10.6% | 5.82%
CCCc1cc(=O)oc2cc(OC)c(C(=O)CC(C)C)c(OC)c12 | 0.58% | 3.76% | 6.92%
Cc1ccc(NC(=O)Nc2ccccc2F)cc1-c1ccc(C(=O)Nc2ccncc2)cc1 | 1.42% | 1.06% | 0.59%
COc1cc2c(cc1OC)CN(CCCCNC(=O)c1ccc(NC(=O)c3cc(Cl)cc(Cl)c3)cc1)CC2 | 2.09% | 3.93% | 6.32%
N#CC(c1ccc(F)cc1)c1ccc2c(C(F)(F)F)cc(C(F)(F)F)nc2n1 (stereo unspecified) | 3.66% | 4.6% | 1.81%
CC1CCN(Cc2c(O)ccc3c(CN4CCC(C)CC4)c(O)ccc23)CC1 | 4.79% | 6.78% | 6.37%
Cc1cc(OCCCn2ccnc2)ccc1-c1csc(/N=C(\N)NCc2ccccc2)n1 | 8.57% | 5.79% | 6.56%
O=C(NCCc1cccc(Cl)c1Cl)c1ccc(N2CCN(c3ccncc3)CC2)nc1 | 38.6% | 16.9% | 21.8%
CCc1c(C)c(C#N)c2nc3ccccc3n2c1NCc1ccco1 | 4.43% | 4.23% | 2.13%
COc1ccc(CCn2c(=N)c(C(=O)NCc3cccnc3)cc3c(=O)n4ccccc4nc32)cc1 | 11.7% | 10.9% | 7.6%
COc1cc2c(=O)c(Cc3ccc(Cl)cc3)c(C)[nH]c2cc1F | 2.09% | 3.31% | 0.73%
N#Cc1ccc(NC(=O)N2CCCN(CCCCCNC(=O)/C=C/c3ccc(Cl)c(Cl)c3)CC2)cc1 | 1.89% | 1.77% | 5.16%
COc1ccc(CNCc2ccc(-c3cccc(-c4nc5ccccc5[nH]4)c3)cc2)cc1 | 5.98% | 6.56% | 2.14%

Structure (SMILES) | inhibition [1] | inhibition [2] | inhibition [3]
COc1ccc2nccc([C@@H](O)CN3CCC(NC(=O)/C=C/c4cc(F)cc(Br)c4)CC3)c2c1 | 6.91% | 4.62% | -0.22%
COc1cc(CN/C(=N/c2ccc(-c3ccccc3)cc2)Nc2ccc(C#N)cc2O)cc(OC)c1 | 1.7% | 0.59% | 0.77%
CCN(CC)CCON=Cc1cc(C)c2[nH]c3ccc(OCc4ccccc4)cc3c2c1C | -1.13% | 0.92% | -2.27%
Cc1cc(=NN=CC=Cc2ccccc2)c2cc(F)ccc2[nH]1 | 0.37% | 0.85% | 0.04%
COCCNCc1cccc(-c2ccc3c(Nc4ccc(Oc5ccccc5)cc4)ccnc3c2)c1 | -0.07% | 1.17% | -0.14%
COc1ccc2nc(C)cc(Nc3ccc(Oc4ccc(Cl)cc4)c(Cl)c3)c2c1 | 7.89% | 6.68% | 2.63%
CN1CCCC(CN2CCN(Cc3cccc(-c4cccc(-c5nc6ccccc6[nH]5)c4)c3)CC2)C1 (stereo unspecified) | 1.59% | 2.2% | -0.86%
COc1ccc2nc(NC(N)=NC(=O)Nc3ccccc3)nc(C)c2c1 | 2.55% | 2.15% | 0.15%
CCCC(C)Nc1nc(C)cc(N[C@@H](Cc2ccccc2)C(=O)Nc2ccccc2)n1 (stereo partly specified) | 2.98% | 3.18% | 0.41%
CCCCc1cc(NCc2ccncc2)nc(Nc2cccc(OC)c2)n1 | 21.4% | 10.9% | 3.45%
CCCCCCOc1ccc(C(=O)NCCCC2CCCN(CCCCCNC(=O)C=Cc3ccc(Cl)c(Cl)c3)C2)cc1 (stereo unspecified) | -0.52% | 0.51% | 1.31%
CC(C)COc1ccc(Cl)cc1Cc1nc(-c2nc3cccc(CN4CCN(C)CC4)c3[nH]2)cs1 | 0.6% | 0.77% | 0.67%
COc1cc(C(=O)NC2CC(C)(C)N(C)C(C)(C)C2)ccc1-c1nc2cc(Cl)c(Cl)cc2[nH]1 | -0.5% | 1.21% | 3.3%
COc1cc2c(cc1C(F)(F)F)N(C(=O)Nc1cccc(-c3ccc(CN(C)C)cc3)c1)CC2 | 22.1% | 10.2% | 44%
COc1ccc(C2CCN(CCCNC(=O)c3ccc(NC(=O)c4ccc(Cl)cc4)cc3)CC2)c(OC)c1 | 3.85% | 4.23% | 3.54%
COCCCn1c(=N)c(C(=O)NCCc2ccc(OC)cc2)cc2c(=O)n3cccc(C)c3nc21 | 4.69% | 5.42% | 8.16%
CC1Cc2ccccc2N1S(=O)(=O)c1cccc(C(=O)Nc2nc(-c3ccccn3)cs2)c1 (stereo unspecified) | 13.8% | 14.6% | 5.62%
O=C(NC(=O)c1ccccc1)NC1CCN(c2ccnc3cc(Cl)ccc23)C1 (stereo unspecified) | -0.37% | 1.75% | 0.92%
